# Test results taken from PubChem BioAssay.
# Active and inactive are the calls of the source. Cut-off read from the data, not from the text of the source: active = nuclear beta-catenin stimulation mostly above about 4.2% (no sharp cut-off); inactive = mostly below about 10%. Peptide text beside a SMILES is read from it.
# Assay: stimulators of nuclear beta-catenin in C2C12, primary screen, imaging, WNT3A-conditioned medium, mouse C2C12, NPC library (AID 1117326); note: reference of the scale not given here
# Details: at 10 µM, stronger effect = higher value
row,SMILES,nuclear beta-catenin stimulation
1,CC(C(=O)O)c1ccc(C(=O)c2cccs2)cc1 (configuration not stated),-2.4% (inactive)
2,Oc1c(Cl)cc(Cl)cc1Sc1cc(Cl)cc(Cl)c1O,41.4% (active)
3,CCCCC(CC)CN1CN(CC(CC)CCCC)CC(C)(N)C1 (configuration not stated),-4.8% (inactive)
4,Nc1nc(=S)c2[nH]cnc2[nH]1,14.8% (inactive)
5,Nc1ccc(C(=O)O)cc1,-0.9% (inactive)
6,CC(C(=O)O)c1ccc2c(c1)[nH]c1ccc(Cl)cc12 (configuration not stated),-0.6% (inactive)
7,CO[C@@]1(NC(=O)C(C(=O)O)c2ccc(O)cc2)C(=O)N2C(C(=O)O)=C(CSc3nnnn3C)CO[C@@H]21 (some centres not stated),1.6% (inactive)
8,CC1=C(C(=O)O)N2C(=O)[C@@H](NC(=O)[C@H](N)c3ccc(O)cc3)[C@H]2SC1,1.8% (inactive)
9,Nc1ccc(C(=O)Oc2ccccc2)c(O)c1,0.2% (inactive)
10,NC[C@H]1O[C@H](O[C@H]2[C@H](O)[C@@H](O[C@H]3O[C@H](CO)[C@@H](O)[C@H](N)[C@H]3O)[C@H](N)C[C@@H]2N)[C@H](N)[C@@H](O)[C@@H]1O,0.8% (inactive)
11,Nc1ccc(S(=O)(=O)Nc2ccc(Cl)nn2)cc1,3.3% (inactive)
12,CCN(CC)C(=O)c1cccc(C)c1,6.1% (inactive)
13,CN1C(C)(C)CCCC1(C)C,1.1% (inactive)
14,COC(=O)[C@H](Cc1ccccc1)NC(=O)[C@@H](N)CC(=O)O (H-Asp-Phe-OMe),4.5% (inactive)
15,CCOC(N)=O,2.6% (inactive)
16,CCCCOc1ccc(OCCCN2CCOCC2)cc1,1.4% (inactive)
17,Oc1c(Br)cc(Br)c2cccnc12,4.7% (inactive)
18,Cc1cc2cc3c(C)cc(=O)oc3c(C)c2o1,2.9% (inactive)
19,Nc1ccc(C(=O)NCC(=O)O)cc1,0.5% (inactive)
20,CCCCCN(C)CCC(O)(P(=O)(O)O)P(=O)(O)O,-3% (inactive)

# Same assay, conditions: stimulation, at 2 µM, stronger effect = higher value
row,SMILES,nuclear beta-catenin stimulation
1,Cc1cc(C)cc(OCC2CNC(=O)O2)c1 (configuration not stated),0.2%
2,Cn1c(=O)c2c(ncn2CCO)n(C)c1=O,1.4%
3,CCN1CCN(C(=O)N[C@@H](C(=O)N[C@@H]2C(=O)N3C(C(=O)O)=C(CSc4nnnn4C)CS[C@H]23)c2ccc(O)cc2)C(=O)C1=O,-1.5%
4,CC(C)N=C(N)/N=C(\N)Nc1ccc(Cl)cc1,0.3%
5,CCOC(=O)NNc1nncc2ccccc12,5.1%
6,CCC(Cc1c(I)cc(I)c(N)c1I)C(=O)O (configuration not stated),-1.1%
7,O=C(O)c1ccccc1O,-0.8%
8,Cc1ccc(C(=O)C(C)CN2CCCCC2)cc1 (configuration not stated),4.3%
9,CC(Cc1cccc(C(F)(F)F)c1)NCCOC(=O)c1ccccc1 (configuration not stated),3.6%
10,COc1c2occc2c(OC)c2c(=O)cc(C)oc12,0.4%
11,CC(=O)NCCCCCC(=O)O,0.7%
12,C[N+]12CCC(CC1)C(OC(=O)C(O)(c1ccccc1)c1ccccc1)C2 (configuration not stated),1.9%
13,CC(C)(Oc1ccc(Cl)cc1)C(=O)O,2.1%
14,CCN(CC)CCOc1ccc(/C(=C(\Cl)c2ccccc2)c2ccccc2)cc1,12.4%
15,COc1ccc2cc1Oc1ccc(cc1)C[C@H]1c3c(cc4c(c3Oc3cc5c(cc3OC)CCN(C)[C@@H]5C2)OCO4)CCN1C,7.1%
16,COc1cc(NS(=O)(=O)c2ccc(N)cc2)ncn1,3.5%

row,SMILES,nuclear beta-catenin stimulation
1,NC(=O)NC(=O)Cc1ccccc1,-0.4%
2,Cc1cc(O)cc(C)c1Cl,2%
3,CC(C(=O)O)c1ccc(C(=O)c2cccs2)cc1 (configuration not stated),-0.7%
4,Oc1c(Cl)cc(Cl)cc1Sc1cc(Cl)cc(Cl)c1O,1.5%
5,CCCCC(CC)CN1CN(CC(CC)CCCC)CC(C)(N)C1 (configuration not stated),3.6%
6,Nc1nc(=S)c2[nH]cnc2[nH]1,6.2%
7,Nc1ccc(C(=O)O)cc1,0.3%
8,CC(C(=O)O)c1ccc2c(c1)[nH]c1ccc(Cl)cc12 (configuration not stated),1.1%
9,CO[C@@]1(NC(=O)C(C(=O)O)c2ccc(O)cc2)C(=O)N2C(C(=O)O)=C(CSc3nnnn3C)CO[C@@H]21 (some centres not stated),-0.2%
10,CC1=C(C(=O)O)N2C(=O)[C@@H](NC(=O)[C@H](N)c3ccc(O)cc3)[C@H]2SC1,3.3%
11,Nc1ccc(C(=O)Oc2ccccc2)c(O)c1,2.9%
12,NC[C@H]1O[C@H](O[C@H]2[C@H](O)[C@@H](O[C@H]3O[C@H](CO)[C@@H](O)[C@H](N)[C@H]3O)[C@H](N)C[C@@H]2N)[C@H](N)[C@@H](O)[C@@H]1O,-1.6%
13,Nc1ccc(S(=O)(=O)Nc2ccc(Cl)nn2)cc1,4.5%
14,CCN(CC)C(=O)c1cccc(C)c1,3.9%
15,CN1C(C)(C)CCCC1(C)C,0.5%
16,COC(=O)[C@H](Cc1ccccc1)NC(=O)[C@@H](N)CC(=O)O (H-Asp-Phe-OMe),1.1%
